# Experimental data taken from the supplement of paper PMC7393113.
# Where a name gives a salt, the structure may show the parent alone. ± gives the standard deviation of the averaged measurements.
# Tested on: iBMDM (immortalised mouse bone-marrow-derived macrophages), LPS-stimulated
# Experiment: mitochondrial superoxide (MitoSOX fluorescence) fold increase over unstimulated control; higher = more LPS-induced mitochondrial ROS (less inhibition)
# Details: inhibitor concentration: 500 nM, LPS: 100 ng/ml
# Method in brief: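 Values are fold induction of mitochondrial superoxide relative to untreated macrophages, as a mean of replicates. Immortalised mouse bone-marrow-derived macrophages, seeded in triplicate in black 96-well plates, spent 20 h in phenol-red-free 1% FCS/DMEM before a 30 min pretreatment with kinase inhibitors (500 nM). After 10 min loading with 1 μM MitoSox, cells received LPS (100 ng/ml), and fluorescence (510/580 nm) was measured every 60 min for 4 h.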
SMILES,mitochondrial superoxide (time after LPS: 1 h),mitochondrial superoxide (time after LPS: 2 h),mitochondrial superoxide (time after LPS: 4 h)
COc1cc(Nc2c(C#N)cnc3cc(OCCCN4CCN(C)CC4)c(OC)cc23)c(Cl)cc1Cl [Bosutinib (SKI-606)],1.58 ± 0.017,1.66 ± 0.056,1.81 ± 0.04
Cc1ccc(S(=O)(=O)Nc2nc3ccccc3nc2Nc2ccc3nsnc3c2)cc1,1.4 ± 0.089,1.48 ± 0.091,1.56 ± 0.041
C#Cc1cccc(Nc2ncnc3cc4c(cc23)OCCOCCOCCO4)c1 [Icotinib],1.16 ± 0.036,1.19 ± 0.021,1.31 ± 0.02
Fc1cc(-c2cccc3ncc(-c4cnn(C5CCNCC5)c4)nc23)cc(F)c1CN1CCOCC1,1.15 ± 0.05,1.45 ± 0.13,1.69 ± 0.04
CN(C[C@@H]1COCCO1)S(=O)(=O)Nc1ccc2ccc3ncc(-c4cnn(C)c4)cc3c(=O)c2c1,1.26 ± 0.029,1.51 ± 0.054,1.76 ± 0.048
CCN1CCN(Cc2ccc(Nc3ncc(F)c(-c4cc(F)c5nc(C)n(C(C)C)c5c4)n3)nc2)CC1,1.13 ± 0.056,1.25 ± 0.02,1.36 ± 0.022
O=C1NC(=O)C(c2ccccc2[N+](=O)[O-])=C1Nc1ccc(O)c(Cl)c1,1.12 ± 0.024,1.45 ± 0.084,1.63 ± 0.063
c1cncc(CN2CCC(n3ncc4c(N5CCOCC5)nc(-c5ccc6[nH]ccc6c5)nc43)CC2)c1,1.34 ± 0.059,1.48 ± 0.077,1.66 ± 0.063
C[C@H](Nc1ncnc2nc[nH]c12)c1cc2cccc(Cl)c2c(=O)n1-c1ccccc1,1.09 ± 0.045,1.2 ± 0.032,1.31 ± 0.023
Cc1ccc(S(=O)(=O)C=CC#N)cc1,1.19 ± 0.044,1.19 ± 0.073,1.34 ± 0.095
COc1cc(Nc2ncc(F)c(Nc3ccc4c(n3)NC(=O)C(C)(C)O4)n2)cc(OC)c1OC,1.1 ± 0.027,1.14 ± 0.016,1.28 ± 0.11
Cc1cnc(NC(=O)Nc2cc(Br)c(C)cc2OC[C@@H]2CNCCO2)cn1,1.116 ± 0.011,1.262 ± 0.0098,1.55 ± 0.052
"CN1CCN(c2ccc3nc(-c4c(N)c5c(F)cccc5[nH]c4=O)[nH]c3c2)CC1 [Dovitinib (TKI-258, CHIR-258)]",1.62 ± 0.087,1.7 ± 0.026,1.91 ± 0.073
O=C1c2ccccc2-c2n[nH]c3cccc1c23,1.12 ± 0.027,1.2 ± 0.15,1.3 ± 0.13
CCN1C(=CC(C)=O)Sc2ccc(OC)cc21,1.417 ± 0.014,1.44 ± 0.089,1.63 ± 0.1
CCc1cccc(CC)c1NC(=O)N1Cc2[nH]nc(NC(=O)c3ccc(N4CCN(C)CC4)cc3)c2C1,1.09 ± 0.027,1.24 ± 0.015,1.34 ± 0.099
CC(C)(C)c1cnc(CSc2cnc(NC(=O)C3CCNCC3)s2)o1,1.32 ± 0.035,1.43 ± 0.017,1.5 ± 0.14

SMILES,mitochondrial superoxide (time after LPS: 1 h),mitochondrial superoxide (time after LPS: 2 h),mitochondrial superoxide (time after LPS: 4 h)
O=C1NC(=O)/C(=C/c2cccc(C(F)(F)F)c2)S1,1.27 ± 0.052,1.35 ± 0.074,1.53 ± 0.05
CCNC(=O)Nc1ccc(-c2nc3c(c(N4CCOC[C@@H]4C)n2)CCN(C2COC2)C3)cc1,1.42 ± 0.045,1.6 ± 0.039,1.68 ± 0.062
CN1CC[C@H](c2c(O)cc(O)c3c(=O)cc(-c4ccccc4Cl)oc23)[C@H](O)C1 [Flavopiridol HCl],1.31 ± 0.077,1.48 ± 0.088,1.71 ± 0.06
COc1cc(N2CCC(N)CC2)ccc1Nc1ncc(Cl)c(-c2c[nH]c3ccccc23)n1,1.21 ± 0.018,1.27 ± 0.025,1.36 ± 0.057
CCCCCCCCCCCCc1ccc(S(=O)(=O)Nc2nncs2)cc1,1.21 ± 0.041,1.2 ± 0.016,1.2 ± 0.038
O=c1cc(N2CCOCC2)oc2c(-c3ccccc3)cccc12,1.36 ± 0.075,1.41 ± 0.086,1.52 ± 0.035
OCCn1cc(-c2ccc3c(c2)CC/C3=N\O)c(-c2ccncc2)n1,1.36 ± 0.044,1.45 ± 0.064,1.49 ± 0.02
CCOc1ccn(-c2ccc(F)cc2)c(=O)c1C(=O)Nc1ccc(Oc2ccnc(N)c2Cl)c(F)c1,1.25 ± 0.045,1.28 ± 0.084,1.28 ± 0.017
Nc1nccc(Oc2ccc(NC(=O)c3c[nH]cc(-c4ccc(F)cc4)c3=O)cc2F)c1Cl,1.21 ± 0.032,1.22 ± 0.043,1.37 ± 0.11
CCCCCCCCc1ccc(CCC(N)(CO)CO)cc1 [Fingolimod (FTY720) HCl],1.15 ± 0.043,1.19 ± 0.071,1.31 ± 0.038
Cc1cc(F)c(Nc2ncnc3cc(OCc4ccccc4)ccc23)cc1O,1.17 ± 0.075,1.11 ± 0.018,1.2 ± 0.016
O=C1NC(=O)/C(=C/c2ccc3c(c2)OC(F)(F)O3)S1,1.26 ± 0.032,1.4 ± 0.033,1.51 ± 0.068
CC(=O)Nc1nc(C)c(-c2ccc(Cl)c(S(=O)(=O)NCCO)c2)s1,1.02 ± 0.067,1.15 ± 0.03,1.23 ± 0.048
NC(=O)Nc1cc(-c2cccc(F)c2)sc1C(=O)N[C@H]1CCCNC1,1.08 ± 0.056,1.11 ± 0.028,1.25 ± 0.1
CCc1cc2c(cc1N1CCC(N3CCOCC3)CC1)C(C)(C)c1[nH]c3cc(C#N)ccc3c1C2=O,1.26 ± 0.097,1.4 ± 0.066,1.64 ± 0.12
CN(C)Cc1cccc(N=C(c2ccccc2)c2c(O)[nH]c3cc(C(N)=O)ccc23)c1,1.15 ± 0.031,1.15 ± 0.052,1.26 ± 0.07
